Laboratory results reported in ChEMBL document CHEMBL4513216, “Probing the Open Global Health Chemical Diversity Library for Multistage-Active Starting Points for Next-Generation Antimalarials” (ACS Infect Dis, 2020).
The campaign covered roughly 69,000 compounds. About 8,600 (12%) showed an effect of 50% or more. The full list was thinned out, with strong results kept by preference.

These compounds were tested on Plasmodium berghei (assay: Screen against P. berghei liver stage (PbLuc), transformed with Luciferase, at 10uM). Details: tested at 10 uM.
Assay type: functional, HepG2

SMILES	INHIBITION [%]
O=S(=O)(C1CC1)N1CCC2(COCc3cnc(N4CCOCC4)nc32)C1 (stereo unspecified)	-8.69
O=C(c1ccc(Br)s1)N1CCN(Cc2ccc(OC(F)(F)F)cc2)CC1	79
Cc1ccsc1C(=O)N1CCc2ncc(CN3CCCC3)n2CC1	8.6
COc1ccccc1-c1ccc(C(=O)N2C[C@@H]3CC[C@H]2CN(C)C3)cc1	58.3
Cc1ccc(CN2CCCC3(CCCCN3S(C)(=O)=O)C2)s1 (stereo unspecified)	14.9
Cc1cccnc1NC(=O)NCc1ccc(N2CCNC(=O)C2)cc1	21.7
CN(Cc1ccsc1)C(=O)c1ccc2c(c1)NC(=O)CO2	6.8
Cc1ccc(CN(CCCn2ccnc2)Cc2ccccc2O)s1	54.4
CCC(C(=O)NC1(CN2CCOCC2)CCCC1)n1cccn1 (stereo unspecified)	30.9
CC(C)(C)C(=O)NCC(=O)NCCc1nc(C(F)(F)F)cs1	15
Cc1nc(C)n(CCC(=O)N2CCc3ncc(Cl)cc3C2)n1	24.4
COc1ccc(CN2CC(n3cccn3)C2)cc1F	4.34
COC(=O)c1cccc(CNC(=O)NCCC(F)(F)F)c1	41.4
COc1ccc(N2CCN(C(=O)C3[C@H]4CNC[C@@H]34)CC2(C)C)cc1 (stereo partly specified)	35.3
Cc1noc(-c2ccc(N(C)Cc3cccnc3)nc2)n1	28.7
Cc1nc(N2CCCC2)ccc1NCc1ccccn1	42.3

SMILES	INHIBITION [%]
CC(=O)c1c(F)cccc1N1CCC(CS(N)(=O)=O)CC1	30.1
O=C1CNc2ncnc(Nc3cnn(Cc4ccc(F)cc4)c3)c2N1	65.8
COCC(=O)N1CCC(c2cc3ncccc3c(O)n2)CC1	-27.4
NC(=O)NC(CC(=O)N1CCc2sccc2C1)c1ccccc1F (stereo unspecified)	3.3
COC(=O)c1sc2cccc(F)c2c1CNC(=O)C1CC1	34.6
COc1ccc(C(C)CCNC2CCN(c3ccccn3)CC2)cc1 (stereo unspecified)	53.4
COCCC1(C(=O)O)CCCN(C(=O)c2cc(F)ccc2OC)C1 (stereo unspecified)	79.7
O=C(c1ccnc(NC2CC2)c1)N1CCCC1c1cccc(Br)c1 (stereo unspecified)	-96.5
COc1cccc(C(=O)NC(c2ccccn2)C2CCC(CN)CC2)c1 (stereo unspecified)	41.2
O=C(CCc1c(F)cccc1F)N1CCCCC1Cn1cccn1 (stereo unspecified)	15.6
Cn1c(C(=O)N2CCC(C(N)=O)C2)c(Cl)c2ccccc21 (stereo unspecified)	-20.5
CC(O)CN1CCN(C(=O)c2ccc(N3CCCC3)nn2)CC1 (stereo unspecified)	-43.5
CN1CCN(C(=O)Cc2ccsc2)Cc2cccnc21	64.9
CC(C)c1csc(C2CCCN(C(=O)c3ccc(=O)n(C)n3)C2)n1 (stereo unspecified)	-7.48
COc1cnc(N2CCN(C)CC2)nc1-c1ccnn1C	20.8
